Experimental findings from PubChem BioAssay AID1259418 (Broad Institute, 2018) are described below.

Among all 3,400 compounds or so, about 840 (25%) were called active. About 11% were inconclusive and are not listed.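 The calls were made as follows: active = fitted half-maximal concentration of signal decrease at or below twice the sample's top tested concentration; inconclusive = flat curve between -70 and -30 percent, or poor fit; inactive = flat within 30 percent, signal rise, or potency above limit.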 Not all results are given here. Entries with a potency or affinity are not part of this list.

This test can be described thus: T. gondii growth inhibition with IFN-gamma, dose response, cell-based, ME49Luc, HeLa, luciferase, 72 h (AID 1259418). The following applies: T. gondii ME49Luc in IFN-y HeLa, stronger effect = lower value, -100% = high-dose IFN-γ control wells; at 19.5 µM unless noted.
With `COc1ccc(NC(=O)Nc2ccc(-c3nc(-c4ccc(C)cc4)co3)cc2)cc1OC`, the max activity was -10.2% [at 1.35 µM] (inactive).

For `COc1ccc(CC(=O)N2CCC3(CC2)Nc2cc(F)ccc2-n2cccc23)cc1`, the max activity is 9.99% [at 0.16 µM] (inactive). For `Cc1ccc(-c2coc(-c3ccc(NS(=O)(=O)c4ccc(Br)cc4)cc3)n2)cc1C`, the max activity was 22% [at 0.68 µM] (inactive).

Consider `CN1C(=O)c2cc(NC(=O)Cc3cccs3)ccc2OC[C@@H]2O[C@H](CC(=O)N[C@H]3CCN(Cc4ccccc4)C3)CC[C@@H]21`, for which the max activity was 21.7% (inactive).

For the compound `CN1C(=O)c2cc(NC(=O)Cc3cccs3)ccc2OC[C@@H]2O[C@H](CC(=O)N[C@@H]3CCN(Cc4ccccc4)C3)CC[C@@H]21`, the max activity was 12.6% [at 0.6 µM] (inactive). For `Cc1ccc(-c2coc(-c3ccc(NC(=O)Nc4ccccc4)cc3)n2)c(C)c1` the value was 15.7% [at 0.16 µM] (inactive). The value for `Cc1ccc(N2CCN(C(=O)c3ccc(-c4csc(C5CC5)n4)cc3)CC2)c(C)c1` was 4.42% (inactive). With `COc1cc(NC(=O)Nc2ccc(-c3nc(-c4ccccc4)co3)cc2)cc(OC)c1`, the max activity was 11.5% [at 0.16 µM] (inactive).

Consider `COc1ccc(-c2nc3c(s2)CN(C(=O)Nc2ccc(C)cc2C)CC3)cc1`, for which the max activity is 24.8% (inactive). For `COc1ccc(-c2nc3c(s2)CN(C(=O)Nc2cc(C)cc(C)c2)CC3)cc1` the value was 17.7% (inactive); for `COc1cccc(-c2nc3c(s2)CN(C(=O)Nc2ccc(OC)c(OC)c2)CC3)c1`, 7.26% (inactive). For `Cc1ccc(-c2nc3c(s2)CN(C(=O)Nc2cccc(C)c2)CC3)cc1`, the max activity was 26.8% [at 10 µM] (inactive).

With `Cc1ccc(-c2nc3c(s2)CN(C(=O)Nc2ccccc2C)CC3)cc1`, the max activity was 18.7% (inactive). For `COc1cccc(-c2nc3c(s2)CN(C(=O)Nc2ccc(C)c(C)c2)CC3)c1` the value was 12.6% [at 2.6 µM] (inactive). The value for `Cc1nc(CCNC(=O)C2CCN(S(=O)(=O)c3ccc(F)c(F)c3)CC2)cs1` was 10.4% [at 5 µM] (inactive). For `Cc1ccc2c(c1C)-n1cccc1C1(CCN(C(=O)c3cccc(F)c3)CC1)N2` the value was -11.1% [at 0.35 µM] (inactive). In the case of `Cc1ccccc1Cn1c(CN2CCC(C(=O)NCCC(C)N3CCCC3)CC2)cc2ccccc21` (stereo unspecified), the max activity was 15.2% [at 0.16 µM] (inactive). For `O=C(NCCN1CCCC1)C1CCN(Cc2cc3ccccc3n2Cc2ccccc2Cl)CC1` the value was 6.81% (inactive); for `O=C(NCc1cccnc1)C1CCN(Cc2cc3ccccc3n2Cc2ccccc2Cl)CC1`, -4.69% [at 1.35 µM] (inactive). For `O=C(Nc1ccc(-c2nc(-c3ccccc3)co2)cc1)Nc1ccccc1F` the value was 103% (inactive).

For the compound `COc1ccc(Cl)cc1NC(=O)N1CCc2nc(-c3ccccc3)sc2C1`, the max activity was -14.8% [at 0.35 µM] (inactive). The value for `CN(Cc1ccccn1)C(=O)C1=NOC2(CCN(S(=O)(=O)c3cccc(F)c3)C2)C1` (stereo unspecified) was 23.5% [at 10 µM] (inactive). For `Cc1ccc(-c2coc(-c3ccc(NC(=O)Nc4ccc(F)c(Cl)c4)cc3)n2)cc1` the value was 49.3% (inactive); for `CCc1c(C)sc2c1CCN(Cc1nc(-c3ccc(C(C)C)cc3)oc1C)C2c1ccccc1` (stereo unspecified), 9.71% (inactive); for `Cc1ccccc1C(=O)Nc1cnc(N2CCC(C(N)=O)(N3CCCCC3)CC2)c(C(=O)O)c1`, -6.96% [at 1.35 µM] (inactive). For `CC(C)Cc1ccc(S(=O)(=O)N2CCC3(CC2)NCCN=C3NCc2cccc(F)c2)cc1` the value was 16.8% [at 10 µM] (inactive); for `CCc1ccc(S(=O)(=O)N2CCC3(CC2)NCCN=C3NCc2cc(F)cc(F)c2)cc1`, 16.8% (inactive). As for `CCc1ccc(S(=O)(=O)N2CCC3(CC2)NCCN=C3NCc2ccc(Cl)cc2)cc1`, the max activity was 17.4% [at 10 µM] (inactive). For `Cc1cnn(C(C)C(=O)N2CCc3[nH]nc(-c4ccc(F)c(F)c4)c3C2)c1` (stereo unspecified) the value was 11.2% (inactive); for `Cc1ccc(-c2coc(-c3ccc(NC(=O)Nc4ccccc4Cl)cc3)n2)cc1`, 13.9% [at 0.16 µM] (inactive). The value for `COC(=O)C1CCN(S(=O)(=O)c2cc3c4c(c2)CCC(=O)N4CCC3)CC1` was 9.1% [at 1.35 µM] (inactive); that for `CCOc1ccc(-c2nc3c(s2)CN(S(=O)(=O)c2cc(C)cc(C)c2)CC3)cc1` was -12.1% [at 2.6 µM] (inactive). The value for `COc1ccc(-c2nc(NCc3cccc(Cl)c3)c3ccccc3n2)cc1` was -12% [at 0.35 µM] (inactive); that for `CCc1c(C)sc2c1CCN(Cc1nc(-c3ccc(Cl)cc3)oc1C)C2c1ccccc1` (stereo unspecified) was 38.9% [at 10 µM] (inactive); that for `CCc1ccccc1NC(=O)N1CCc2nc(-c3ccc(C)cc3)sc2C1` was -16.8% (inactive). With `Clc1ccc(-c2nc(N3CCN(Cc4ccc5c(c4)OCO5)CC3)c3ccccc3n2)cc1`, the max activity was 21.6% [at 2.6 µM] (inactive). The value for `O=C(Nc1ccc(Cl)cc1)Nc1ccc(-c2nc(-c3ccccc3)co2)cc1` was -18.8% [at 2.6 µM] (inactive); that for `Cc1oc(-c2ccccc2)nc1CN(c1ccccc1)S(=O)(=O)c1ccccc1` was 6.75% [at 2.6 µM] (inactive); that for `Cc1oc(-c2ccc(OC(C)C)cc2)nc1CN(c1ccccc1)S(=O)(=O)c1ccccc1` was 5.29% (inactive). For the compound `COc1ccc(N(Cc2nc(-c3ccc(C)cc3)oc2C)S(=O)(=O)c2ccc(OC)cc2)cc1`, the max activity is 6.72% [at 1.35 µM] (inactive). For `COc1ccc(-c2nc(CN(c3ccc(OC)cc3)S(=O)(=O)c3ccc(C)cc3)c(C)o2)cc1` the value was -10.7% [at 0.16 µM] (inactive); for `COc1ccc(-c2nc(CN(c3ccc(OC)cc3)S(=O)(=O)c3ccc(OC)cc3)c(C)o2)cc1`, 16.7% [at 5 µM] (inactive); for `COc1ccc(-c2nc(CN(c3ccc(OC)cc3)S(=O)(=O)c3ccccc3)c(C)o2)cc1`, 21.2% [at 5 µM] (inactive). Regarding `COc1ccc(S(=O)(=O)N2CCC[C@@H]2C(=O)NCCc2csc(C)n2)cc1`, the max activity is -6.98% [at 5 µM] (inactive). For `CCc1ccccc1NC(=O)COc1nc(C)nc2ccccc12` the value was -12.9% [at 2.6 µM] (inactive). In the case of `COCCNC(=O)C1(C)CCC(=O)N1CCc1c[nH]c2ccccc12` (stereo unspecified), the max activity was 3.62% (inactive).
